This note sets out measurements from the supplement of paper PMC11417369.

± gives the standard deviation of the averaged measurements. The full ranking holds about 25,000 sequences; the median of “ln(normalized median fluorescence intensity)” is about 7.9, and the highest 2% start at about 11. The sample holds the highest values, similar sequences and a random draw of the others, so the mix is not that of the screen.

The test system of the test is PfAP2-I AP2 domain 3 (GST-tagged). Put plainly: gcPBM binding intensity (ln(normalized median fluorescence intensity)); higher = stronger DNA binding. A digest of the protocol: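 After 1 h on an Agilent 4 × 180k array of primer-extended double-stranded 36-bp intergenic genomic probes and negative controls, bound GST-tagged P. falciparum DNA-binding domains were detected with Alexa488 anti-GST antibody and scanned at 488 nm. The domains had been expressed in E. coli, and binding took place in 1× PBS with 1% milk, 0.2 mg/ml BSA, 0.5% salmon testes DNA and 0.03% Triton X-100. Binding intensity is the highest Masliner-normalised natural-log median intensity across replicate spots of either probe orientation.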
For the sequence ATATATATTATGTGTGTGCACTTTTGTTATTATTAT, the “gcPBM binding intensity (ln)” value came to 9.83 ± 0.014.

Consider “CTGAAATTAACAAAAGTGCATAAAAATAAAAAATAT [GTGCAC_site9652]”, for which the “gcPBM binding intensity (ln)” value came to 10.8 ± 0.38.

In the case of TATTGACATATATTAGTGCAATAATGAAATCAAGTA, the “gcPBM binding intensity (ln)” value came to 10.9 ± 0.43.

Turning to “AAAATTATCGTTATATGTACGCATCTTAATACGTAT [XGTACX_site4063]”, the “gcPBM binding intensity (ln)” value was determined as 7.79 ± 0.4.

In the case of “ACAAAAATAAGCAAATGTACATATGTATAATATATT [XGTACX_site2492]”, the “gcPBM binding intensity (ln)” value worked out at 7.77 ± 0.58.

On to “AATAATGAAACAGGAAAAAAATATTGTTAAAATGTA [XGTACX_negctrl_site400]”, for which the “gcPBM binding intensity (ln)” value turned out to be 7.95 ± 0.78.

Regarding “ATATATAAATATATTTGTACATATAATATGTATTAT [XGTACX_site8820]”, the “gcPBM binding intensity (ln)” value stood at 7.75 ± 0.47.

Regarding “TTTTCAATTAATAATACACACATGTATTTATTATTA [CACACA_site5774]”, the “gcPBM binding intensity (ln)” value is 7.83 ± 0.34.

Turning to TATTAACAAATTTATGTGCACTGAGGACAAATATAT, the “gcPBM binding intensity (ln)” value turned out to be 10.96 ± 0.085.

On to “TTTCTAGTTACAAGAGTGCATAATATATAAAAATAA [GTGCAC_site9874]”, for which the “gcPBM binding intensity (ln)” value was found to be 10.9 ± 0.56.

Consider “AATATAATATATTGCACACAAAAAGTGAATTATTCT [CACACA_site1684]”, for which the “gcPBM binding intensity (ln)” value was 10.2 ± 0.4.

For “GCTATTAATTTATAAGCACACAATATAAATATATAT [CACACA_site2251]”, the “gcPBM binding intensity (ln)” value was 8.46 ± 0.057.

With “TATAAACCTTTTTGCACGCACACAAAAAAAAAATAA [CACACA_site168]”, the “gcPBM binding intensity (ln)” value came to 9.99 ± 0.46.

For “TATATCATATAAAACCGTACATACATACTTAATTGT [XGTACX_site6822]”, the “gcPBM binding intensity (ln)” value amounted to 7.8 ± 0.29.

With “CACATACACATACAAACACACATTATGTATATATAT [CACACA_site1599]”, the “gcPBM binding intensity (ln)” value came to 8.16 ± 0.84.

On to “ATTATTATATAGTGTGCATGCAATATTAATAAAACC [TGCATGCA_site245]”, for which the “gcPBM binding intensity (ln)” value turned out to be 8.79 ± 0.52.

On to “TATAATAATATTATAGTGCATATTATTTATATATAA [GTGCAC_site9820]”, for which the “gcPBM binding intensity (ln)” value stood at 9.72 ± 0.16.

In the case of “TGATTCAATTTATGCACACTAAAAATTAATTATATT [CACACA_site271]”, the “gcPBM binding intensity (ln)” value came out at 9.65 ± 0.23.

Consider “AAAAAAAAAATTTAGGTGCATACAAATAAATTATAT [GTGCAC_site9521]”, for which the “gcPBM binding intensity (ln)” value came out at 10.2 ± 0.48.

With “ATAAAGAATATAAATACACACTTAAATATATATTAT [CACACA_site6071]”, the “gcPBM binding intensity (ln)” value was determined as 7.64 ± 0.44.

On to “TATTATAATATTTATACACACATAATTTTGATAAAT [CACACA_site583]”, for which the “gcPBM binding intensity (ln)” value amounted to 7.68 ± 0.4.

With “CTTGTGCTTTATAGGGTGCACATTTTGTTTTGGTAA [GTGCAC_site9899]”, the “gcPBM binding intensity (ln)” value amounted to 11 ± 0.46.

Regarding “TTTAATCATATGTTATATAATAAGCCCCCCCCCCAA [CACACA_negctrl_site486]”, the “gcPBM binding intensity (ln)” value worked out at 11.1 ± 0.63.

ACCCATTTTAATTTAGTGCACATTTTACCTTTATAC: the “gcPBM binding intensity (ln)” value is 11.4 ± 0.35.

Consider “AATACAATAAAATAGTGTACATATATATTATGTATA [XGTACX_site8258]”, for which the “gcPBM binding intensity (ln)” value stood at 7.63 ± 0.27.

With “AATAAAATGAGATGTTGTACAGTTTTGATATATGCA [XGTACX_site3052]”, the “gcPBM binding intensity (ln)” value worked out at 7.96 ± 0.19.

For the sequence “CGGACATACTAACGGACACACGTAAGAAAAAAAAAG [CACACA_site4504]”, the “gcPBM binding intensity (ln)” value was 7.79 ± 0.58.

On to ATATATATATATTTCGTGCACTGATAATATTATTTT, for which the “gcPBM binding intensity (ln)” value is 11.2 ± 0.35.

For the sequence TGAAATTTTATTAATGTGCACATATATTTATTGTTC, the “gcPBM binding intensity (ln)” value amounted to 9.77 ± 0.26.

Regarding “AATACACATAATACATGTACTCACATTGTTATAACA [XGTACX_site4129]”, the “gcPBM binding intensity (ln)” value is 8.04 ± 0.53.

Regarding “AAATATTTGTGTGGTTGTACTATAATGATAAAAATA [XGTACX_site7703]”, the “gcPBM binding intensity (ln)” value is 8.14 ± 0.42.

With “TTATATTATATATATAGTACACATGTAATATTTCAA [XGTACX_site1791]”, the “gcPBM binding intensity (ln)” value was determined as 7.76 ± 0.35.

Regarding “AAAAAATATACATATACACACATATGTATATATAAT [CACACA_site8676]”, the “gcPBM binding intensity (ln)” value turned out to be 7.57 ± 0.31.

As to “TATTGTATATAATAAACACACAATATTAAAAATATA [CACACA_site1057]”, the “gcPBM binding intensity (ln)” value was found to be 7.4 ± 0.52.

As to “GTCAATATTTAGATATGTACTAAGGAGTGCTATATA [XGTACX_site222]”, the “gcPBM binding intensity (ln)” value was determined as 10.2 ± 0.55.

Take “ATTATCCATCAAAAGGTGCAAATTTTTAATTATAAA [GTGCAC_site9932]”: the “gcPBM binding intensity (ln)” value is 10.5 ± 0.49.

With TGAGCACAAATACAGGTGCATATAAAATATATGACG, the “gcPBM binding intensity (ln)” value worked out at 10.3 ± 0.3.

With “ATTATTATATATATAACACACATAATTATATACTTA [CACACA_site1563]”, the “gcPBM binding intensity (ln)” value worked out at 7.89 ± 0.38.

Consider “TATATTCAAAATGGTACACACAATATTTAATTGTGC [CACACA_site2631]”, for which the “gcPBM binding intensity (ln)” value came out at 7.68 ± 0.34.

Take “AAGTAATTTGTTGACACACACACACGCATACCTATA [CACACA_site7140]”: the “gcPBM binding intensity (ln)” value was 8.07 ± 0.65.

Consider “TTAATGCACTTTATTACACACACTAGTTCATTACCT [CACACA_site2294]”, for which the “gcPBM binding intensity (ln)” value came to 11.5 ± 0.95.

With “ATATATCTTTATATAGTGCATTAAATATGTTGTAAT [GTGCAC_site9953]”, the “gcPBM binding intensity (ln)” value amounted to 11.5 ± 0.54.

For the sequence “ATTAATATATAACGTGCACACACACCGTTACGTATG [CACACA_site8543]”, the “gcPBM binding intensity (ln)” value is 10.3 ± 0.35.

Turning to “ATTTTTTTATTTTGTGCACACACATAAAAATATATA [CACACA_site762]”, the “gcPBM binding intensity (ln)” value is 11.1 ± 0.27.

In the case of “AGTACATTTTTTTTAATAGGAAAAAAAATATTTATT [TGCATGCA_negctrl_site575]”, the “gcPBM binding intensity (ln)” value is 7.66 ± 0.57.

Consider “TGAAAATATATAACGCGTACAAAAAGGAAATACAAT [XGTACX_site3534]”, for which the “gcPBM binding intensity (ln)” value is 8.38 ± 0.64.

“AAAAAAAAAATTTTCGTGCACATAAGAAAATTTAAA [GTGCAC_site9788]”: the “gcPBM binding intensity (ln)” value stood at 10.3 ± 0.16.

In the case of “TTTCTCCATATTAAAGTGCATTAATAACAAAAATAA [GTGCAC_site9934]”, the “gcPBM binding intensity (ln)” value came to 11.4 ± 0.81.

Turning to “TCGTTATCCATCTTCACACATATATATAGTAATATA [CACACA_site5492]”, the “gcPBM binding intensity (ln)” value was found to be 8.27 ± 0.49.

As to “TGTATAACCTGTGTTACACACATTAAAATTTATATA [CACACA_site4449]”, the “gcPBM binding intensity (ln)” value was 7.67 ± 0.46.

As to “CAAAAGGATATGCACACACACACACGGATATTTATA [CACACA_site7099]”, the “gcPBM binding intensity (ln)” value stood at 8.985 ± 0.064.

Take “ATTTCCTTTTGTTTCAGTACATAATTTTTTTTTTTT [XGTACX_site4842]”: the “gcPBM binding intensity (ln)” value worked out at 7.88 ± 0.62.
